High-throughput results from PubChem.
This is one part of a sample in which hits are shown more often than they occur.
CHX counter – counter-screen for Shiga toxin inhibitors: cycloheximide protein synthesis inhibition; 12% of 300,000 active; cell reporter, cycloheximide protein synthesis inhibition counterscreen; max response, %; in the data active = max response mostly above about 13%, no sharp cut-off; inactive = mostly below about 14%; note: read at 38.3 µM for the half of the compounds with a filed dose
NS1 function inh – inhibitors of influenza NS1 protein function | AID 2326 | 0.4% of 270,000 active | Potency, µM (top dose mostly 46.1 µM); calls by dose curve; note: actives are rising curves; nearly all actives have a fitted effect of over 50% in size
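OD600 was taken as the measure of yeast growth restored by compound in an NS1-expressing S. cerevisiae strain. Cells had been washed out of glucose medium and diluted 1:100 into galactose -URA medium, pH 6.0.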
SARS PLP yeast – blocks SARS-CoV papain-like protease in a yeast assay | S. cerevisiae expressing SARS-CoV PLpro, growth rescue | Potency, µM (top dose mostly 32.9 µM), actives largely listed as activators | 0.19% of 330,000 active; calls by dose curve; note: nearly all actives have a fitted effect of over 55% in size
LmPK inhibitor – inhibitors of Leishmania mexicana pyruvate kinase. purified LmPK, Kinase-Glo ATP luminescence, 1 h. Q27686. 0.37% of 290,000 active. Potency, µM (top dose mostly 57.5 µM), actives largely listed as inhibitors
Target sequence (Q27686 whole entry, looked up): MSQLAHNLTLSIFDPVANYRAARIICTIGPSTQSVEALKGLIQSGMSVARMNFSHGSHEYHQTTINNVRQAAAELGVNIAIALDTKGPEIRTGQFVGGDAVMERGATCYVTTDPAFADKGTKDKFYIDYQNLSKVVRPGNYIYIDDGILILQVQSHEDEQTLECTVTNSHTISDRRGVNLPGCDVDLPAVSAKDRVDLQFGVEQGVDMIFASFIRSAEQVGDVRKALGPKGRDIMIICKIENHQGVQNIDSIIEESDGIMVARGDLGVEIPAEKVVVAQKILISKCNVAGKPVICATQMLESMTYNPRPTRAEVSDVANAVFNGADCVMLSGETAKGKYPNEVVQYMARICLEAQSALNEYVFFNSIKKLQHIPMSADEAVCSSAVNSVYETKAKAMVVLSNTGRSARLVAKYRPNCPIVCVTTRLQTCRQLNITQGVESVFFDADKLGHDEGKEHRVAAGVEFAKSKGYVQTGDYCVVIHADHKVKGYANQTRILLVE
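In 50 mM imidazole pH 7.2 with 7 mM MgCl2, LmPK (0.1 nM) turned over PEP (0.5 mM) and ADP (0.1 mM) for 1 h at room temperature. Luciferase read-out of ATP.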
Shiga toxin inh – Shiga toxin inhibition; inhibition, % at 38.7 µM; Vero cells, Shiga toxin protein synthesis inhibition reporter; AID 2315; 9.2% of 290,000 active; in the data active = inhibition mostly above about 28%, no sharp cut-off; inactive = mostly below about 43%
Tb PYK inh – T. brucei pyruvate kinase inhibition. Q57TT1. TbPYK enzyme, Kinase-Glo Plus ATP luminescence, 45 min. Potency, µM (titrated, usually from 76.8 µM), most hits filed as inhibitors. 0.12% of 410,000 active. AID 624173; note: nearly all actives have a fitted effect of over 50% in size
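TbPYK + substrate in 50 mM TEA pH 7.2, 100 mM KCl, 10 mM MgCl2, 0.05% BSA, 0.01% Tween-20; cpd pinned; ADP 130 uM final; 45 min RT; Kinase-Glo Plus 10 min; luminescence endpoint.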
A number is an active result; [ ] = remark or other dose. Unless noted, calls come from the whole dose curve; as a rule, active = well fitted curve in the direction sought with a large enough effect; inconclusive = small, poorly fitted or top-dose-only effect, or another doubt; inactive = no such curve, though single readings can be large; an effect the other way counts as inactive or inconclusive.

Screening CC1=NN(c2ccccc2)C(=O)/C1=C/c1cc2cc(C)ccc2nc1N1CCCCC1 returned CHX counter 23, NS1 function inh inactive, SARS PLP yeast inactive, LmPK inhibitor inactive and Shiga toxin inh inactive.
COc1ccc2c(c1)OC[C@H]1[C@H]2N2C(=O)[C@H](C)NC(=O)[C@@]2(C)[C@H]1c1ccccc1 was read as SARS PLP yeast inactive and Tb PYK inh inactive.
Screening COc1ccc(S(=O)(=O)N(CC(=O)NCCSc2ccc(C)cc2)c2ccc(C)cc2)cc1 returned Tb PYK inh inactive.
Cc1cc(C)c(NC(=O)C2CCN(c3nn4c(=O)cc(C)nc4s3)CC2)c(C)c1 was read as Tb PYK inh inactive.
Screening CC(C)(C)C(=O)NC(=S)Nc1sc2c(c1C#N)CCCCC2 returned CHX counter 19, NS1 function inh inactive, SARS PLP yeast inactive, LmPK inhibitor inactive, Shiga toxin inh inactive and Tb PYK inh inactive.
Screening CC(=O)CCC1CC(c2ccc(Cl)cc2)=NO1 (configuration not stated) returned SARS PLP yeast inactive and Tb PYK inh inactive.
For Cc1ccc(Cl)cc1NC(=O)Cn1c(=O)n(C(C)C)c(=O)c2oc3ccccc3c21 the results were Tb PYK inh inactive.
For S=C(NCc1ccco1)Nc1ccc(N2CCOCC2)cc1 the results were CHX counter 20.2, NS1 function inh inactive, SARS PLP yeast inactive, LmPK inhibitor inactive, Shiga toxin inh inactive and Tb PYK inh inactive.
For CC(=O)c1ccc(N2CCc3ccccc3C2)c([N+](=O)[O-])c1 the results were CHX counter 30, NS1 function inh inactive, SARS PLP yeast inactive, LmPK inhibitor inactive, Shiga toxin inh 76 and Tb PYK inh inactive.
`O=C(CCC1CCN(Cc2ccccc2)CC1)c1ccc2c(c1)NCCCC2` gave Tb PYK inh inactive.
For CN1C(=O)C(Cc2c[nH]c3ccccc23)NC1=S (configuration not stated) the results were CHX counter 30.0 and Shiga toxin inh 47.3.
For O=C(Nc1nnc(-c2ccc3c(c2)OCCO3)o1)c1ccc(Cc2ccccc2)cc1 the results were CHX counter inactive, NS1 function inh inactive, SARS PLP yeast inactive, LmPK inhibitor inactive, Shiga toxin inh inactive and Tb PYK inh inactive.
Cc1cc(N2CCOCC2)n2ncc(-c3ccccc3)c2n1 was read as CHX counter 34.0, NS1 function inh inactive, SARS PLP yeast inactive, LmPK inhibitor inactive, Shiga toxin inh 100.3 and Tb PYK inh inactive.
For CCc1cnc(Nc2nc(C(N)c3ccccc3Cl)cs2)nc1 (configuration not stated) the results were Tb PYK inh inactive.
Screening C(=Nc1cnc2ccccc2c1)c1ccc2ccccc2n1 returned NS1 function inh inactive.
For Cc1nc(N)sc1N=Nc1ccc(Br)cc1 the results were CHX counter 65.3, NS1 function inh inactive, SARS PLP yeast inactive, LmPK inhibitor inactive, Shiga toxin inh 127.3 and Tb PYK inh inactive.
For COc1ccc(C(=O)N2CCCC(c3nc(-c4ccc(C)o4)no3)C2)cc1OC (configuration not stated) the results were CHX counter inactive, NS1 function inh inactive, SARS PLP yeast inactive, LmPK inhibitor inactive, Shiga toxin inh inactive and Tb PYK inh inactive.
Screening COc1ccccc1C(=O)N/N=C/c1c[nH]c2ccccc12 returned CHX counter 32, NS1 function inh inactive, SARS PLP yeast inactive, LmPK inhibitor inactive, Shiga toxin inh 42 and Tb PYK inh inactive.
For CCCCc1nc2c(c3c1C[C@H](C)OC3)CN(C(=O)N[C@@H](C)c1ccccc1)CC2 the results were LmPK inhibitor inactive[11.5 µM].
`OC(CSc1ccccc1)CN1CCN(c2ccc(Cl)cc2)CC1` (configuration not stated) gave Tb PYK inh inactive.
`CS(=O)(=O)N1CCN(c2ccc(NC(=S)NC(=O)c3ccc4c(c3)OCO4)cc2)CC1` gave CHX counter inactive, NS1 function inh inactive, SARS PLP yeast inactive, LmPK inhibitor inactive, Shiga toxin inh inactive and Tb PYK inh inactive.
For COc1cccc(S(=O)(=O)N(C)C[C@H]2Oc3ncc(Br)cc3C(=O)N([C@@H](C)CO)C[C@@H]2C)c1 the results were Tb PYK inh inactive.
`CC1(C2CC2)NC(=O)N(CC(=O)Nc2ccc(OC(F)F)cc2)C1=O` (configuration not stated) gave Tb PYK inh inactive.
Screening CCCCn1c(N)c(N(CCOC)C(=O)c2c(-c3ccccc3)noc2C)c(=O)[nH]c1=O returned SARS PLP yeast inactive and Tb PYK inh inactive.
CC(=O)Nc1ccc(Nc2cc(C)nc3c(-c4ccc(Cl)cc4)c(C)nn23)cc1 was read as CHX counter inactive, NS1 function inh inactive, SARS PLP yeast inactive, LmPK inhibitor inactive, Shiga toxin inh inactive and Tb PYK inh inactive.
COc1cccc(-c2nc(CCl)cs2)c1 was read as CHX counter 37, SARS PLP yeast inactive, LmPK inhibitor inactive, Shiga toxin inh 57 and Tb PYK inh inactive.
O=C(N/N=C/c1cc(Br)c(Br)o1)c1ccc2c(c1)OCCO2 was read as CHX counter 27.6, NS1 function inh inactive, SARS PLP yeast inactive, LmPK inhibitor inactive, Shiga toxin inh 60.5 and Tb PYK inh inactive.
`COc1ccc(/C=N/n2cnn(Cc3ccccc3Cl)c2=S)cc1` gave CHX counter 36, SARS PLP yeast inactive, LmPK inhibitor inactive, Shiga toxin inh inactive and Tb PYK inh inactive.
C/C(CC(C)C)=N\NC(=O)Nc1ccccc1 was read as CHX counter 42, NS1 function inh inactive, SARS PLP yeast inactive, LmPK inhibitor inactive, Shiga toxin inh 42 and Tb PYK inh inactive.
For Cc1ccc(S(=O)(=O)N2CCOCC2)cc1C(=O)OCC(=O)NC1CCCC1 the results were SARS PLP yeast inactive and Tb PYK inh inactive.
Screening C#CCNC(=O)C1=C[C@H](c2ccc(Br)cc2)C[C@H](OCCCCO)O1 returned CHX counter 12, NS1 function inh inactive, SARS PLP yeast inactive, LmPK inhibitor inactive, Shiga toxin inh 31 and Tb PYK inh inactive.
For C=CC[C@@H](Cc1ccc(F)cc1)C(=O)OC[C@@H]1CCCN1C(=O)[C@H](CC=C)CC(=O)NCCO the results were SARS PLP yeast inactive and Tb PYK inh inactive.
For N#C/C(=C/c1cccc([N+](=O)[O-])c1)C(=O)Nc1ccccc1O the results were CHX counter 13, NS1 function inh inactive, SARS PLP yeast inactive, LmPK inhibitor inactive, Shiga toxin inh inactive and Tb PYK inh inactive.
`CC(=O)CC/C=C(\C)CC/C=C(/C)CC/C=C(\C)CCC=C(C)C` gave Tb PYK inh inactive.
Screening CCCCS(=O)(=O)Nc1ccc2c(c1)ncn2C1CCCCC1 returned CHX counter inactive, NS1 function inh inactive, SARS PLP yeast inactive, LmPK inhibitor inactive, Shiga toxin inh inactive and Tb PYK inh inactive.
`CC(Cc1ccccc1)NC(=O)c1ccc([N+](=O)[O-])cc1` (configuration not stated) gave CHX counter 30, NS1 function inh inactive, SARS PLP yeast inactive, LmPK inhibitor inactive, Shiga toxin inh 61 and Tb PYK inh inactive.
For Clc1ccc(-c2nc3ccncc3[nH]2)cc1 the results were CHX counter 81.8, NS1 function inh inactive, SARS PLP yeast inactive, LmPK inhibitor 14.1µM, Shiga toxin inh 58.5 and Tb PYK inh inactive.
For O=C(NCCSCc1ccccc1)c1ccc(F)cc1 the results were CHX counter inactive, NS1 function inh inactive, SARS PLP yeast inactive, LmPK inhibitor inactive, Shiga toxin inh inactive and Tb PYK inh inactive.
